Rows were chosen to be rich in hits. Some 4.1% of all compounds tested hit in one or more screens of this group.
TRPM1 prom inh – MITF TRPM1 promoter inhibition in SK-MEL-5 cells; inhibition, % at 12.5 µM; actives 0.83% (n = 330,000); AID 488899; SK-MEL-5 TRPM1 promoter luciferase, 24 h;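 active = mean inhibition across replicates of 60% or more, whatever share of single replicates reaches that level; inconclusive = some that reach 60%, reason not given; inactive = mean inhibition across replicates below 60%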
LMP1 NFkB inh – Epstein-Barr LMP1 NF-kappaB reporter inhibition; LMP1-induced NF-kappaB luciferase reporter cells, luminescence; inhibition, % at 12.5 µM; actives 0.69% (n = 350,000); AID 504558; in the data active = inhibition above about 41%; inconclusive = no clear call, values can overlap the other calls
Shn3 3UTR inh – Schnurri-3 reporter inhibition in Clone20 osteoblasts; Clone20 osteoblast Shn3 3'UTR firefly luciferase, 24 h; inhibition, % at 12.5 µM; actives 0.52% (n = 360,000); AID 588674;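 active = mean inhibition of at least 75% with every replicate also reaching 75%; inconclusive = mean inhibition at least 75% but some replicate below; inactive = mean inhibition below 75%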
Peg3 prom inh – inhibitors of Peg3 promoter; actives 1.7% (n = 360,000); HeLa PEG-Prom luciferase reporter, luminescence, overnight; inhibition, % at 20 µM;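 active = inhibition of at least 50% at 20 µM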
TROY NFkB inh – blocks TROY-dependent signaling in reporter cells | actives 0.98% (n = 360,000) | Q293 LMP1-TROYcd NF-kB luciferase reporter, 4 h | AID 1347056 | inhibition, % at 10 µM;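 active = compounds whose plate-normalised and pattern-corrected inhibition of the luciferase reporter signal at the single screening dose is 50% or more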
TWEAK Fn14 block – inhibitors of TWEAK-Fn14 interaction signaling. TWEAK-stimulated Fn14 reporter cells, luciferase luminescence, 8 h. inhibition, % at 10 µM. actives 2% (n = 360,000); in the data active = inhibition above about 50%
Each line names hits and unclear results; the compound was inactive in the other large screens.

CN(C)c1ccc(C(=O)c2ccccc2)cc1	none
O=C(Nc1ccc(NC(=O)c2ccc([N+](=O)[O-])o2)cc1Cl)c1ccco1	none
CCn1cc(C(=O)NCc2ccncc2)c(=O)c2cc(F)c(N3CCN(C(=O)c4ccco4)CC3)cc21	none (no result: TRPM1 prom inh, LMP1 NFkB inh)
O=C(NCCC1=CCCCC1)C1CCC(CNc2nc(=S)[nH]c3ccccc23)CC1 (stereo unspecified)	TRPM1 prom inh 64
Cc1ccc(C(=O)NCCCc2ccccc2)s1	none
O=C(C1CCN(S(=O)(=O)N2CCCCC2)CC1)N1CCCCC1	LMP1 NFkB inh 55.7
C=C(C(=O)c1ccccc1)C(C)C(=C)C(=O)c1ccccc1	Peg3 prom inh 104, TWEAK Fn14 block 94 (no result: TRPM1 prom inh)
CC(C)(C)NC(=O)C1c2ccccc2OCC(=O)N1Cc1ccccn1 (stereo unspecified)	none (no result: TRPM1 prom inh, LMP1 NFkB inh, Shn3 3UTR inh, Peg3 prom inh)
COC(=O)c1ccc(CN2C(=O)NC3(CCCCC3C)C2=O)o1 (stereo unspecified)	TWEAK Fn14 block 52.8 (no result: TROY NFkB inh)
COc1cc(N(C)C)c([N+](=O)[O-])cc1C(=O)N1CCN(Cc2ccccc2)CC1	LMP1 NFkB inh 50.7
CCOc1ccc(N(CC(=O)Nc2ccc(C)cc2)S(=O)(=O)c2c(C)noc2C)cc1	none
N#Cc1ccc(CSc2ccc(S(=O)(=O)N3CCCCCC3)cn2)cc1	none
CCOC(=O)N1CCN(C(=O)COC(=O)c2ccc(Cl)nc2)CC1	none
CCOc1cccc2sc(N(CCN(C)C)C(=O)CCS(=O)(=O)c3ccccc3)nc12	none
Cc1ccc(NC(=O)c2csc(-c3ccccc3)c2C)cc1	LMP1 NFkB inh 45, TROY NFkB inh 74, TWEAK Fn14 block 81
CC(=O)c1c(C)oc2ccc(N(C(C)=O)S(=O)(=O)c3ccc(Cl)c([N+](=O)[O-])c3)cc12	TRPM1 prom inh 65, Peg3 prom inh 104, TROY NFkB inh 88
Cc1cc(S(=O)(=O)NCc2ccccc2)ccc1OCC(=O)Nc1cccc([N+](=O)[O-])c1	TWEAK Fn14 block 52
CCOC(=O)C1=C(C)NC(=O)NC1c1ccc(-c2ccccc2F)o1 (stereo unspecified)	TROY NFkB inh 54
O=c1[nH]c2ccc(S(=O)(=O)Nc3ccccc3O)cc2[nH]1	none
CN1CCN(CCCNC(=O)c2ccc(/C=C3\Sc4ccccc4N(Cc4ccc(F)cc4)C3=O)cc2)CC1	Peg3 prom inh 104
CCSc1ccc([C@@H]2[C@H]3C(=O)N(C)C(=O)[C@H]3[C@]3(C(=O)OC)CCCCN23)cc1	none
OCCN1CCN(CC(O)COc2ccc(Cl)cc2)CC1 (stereo unspecified)	none
COc1ccc(C(=O)Nn2c(SCc3cccc([N+](=O)[O-])c3)nc3ccccc3c2=O)cc1	TROY NFkB inh 76, TWEAK Fn14 block 79
CCn1cc(C(=O)NCc2ccc3c(c2)OCO3)c(=O)c2cc(F)c(N3CCN(C(=O)c4ccco4)CC3)cc21	Peg3 prom inh 51, TWEAK Fn14 block 54
CCOc1ccc(NC(=S)N2C3CCCC2CC(NC(=O)C2CC2)C3)cc1 (stereo unspecified)	none
NCCOc1ccc(C23CC4CC(CC(C4)C2)C3)cc1	Peg3 prom inh 101.2
COC(=O)C1=C(C)N(Cc2ccccc2)C(=NCC(C)C)N[C@H]1c1cccc(C(F)(F)F)c1	TRPM1 prom inh 96, Peg3 prom inh 103
NS(=O)(=O)c1ccc(Cc2ncc(C(F)(F)F)cc2Cl)s1	none
COC(=O)c1cc2c(n1S(=O)(=O)c1ccc(C)cc1)C(=O)C(=O)c1[nH]cc(C(=O)OCc3ccccc3)c1-2	TRPM1 prom inh 108, LMP1 NFkB inh 88, Shn3 3UTR inh 92, Peg3 prom inh 89, TROY NFkB inh 65, TWEAK Fn14 block 103
Cc1ccc(OCC(=O)NNC(=O)C2CCCO2)c(C)c1 (stereo unspecified)	none
CC(C)(C)OC(=O)N[C@@H](C(=O)OC(C)(C)C)c1ccc2ccccc2c1	none
Cc1nc2nc[nH]c2cc1Br	TWEAK Fn14 block 67.3 (no result: TROY NFkB inh)
Cc1csc(N/N=C/c2ccccc2F)n1	LMP1 NFkB inh 87
O=C(NC(=O)c1ccccc1O)c1ccc(C(F)(F)F)cc1	none (no result: TRPM1 prom inh, LMP1 NFkB inh)
CCOC(=O)CC(=O)N/N=C/c1c(N)n(C)c(=O)n(C)c1=O	none
O=C(CN(C1CCCCC1)S(=O)(=O)c1ccc(F)cc1)NCC1CCCO1 (stereo unspecified)	TRPM1 prom inh 86, Shn3 3UTR inh 97, Peg3 prom inh 98
CCN(CC)c1ccc2c(C)c(Cl)c(=O)oc2c1	none
Cn1c(SCC(=O)Nc2ccc(C(N)=O)cc2)nnc1-c1cccs1	none
O=[N+]([O-])c1ccc2nc(NN=Cc3ccc(O)cc3)sc2c1	Peg3 prom inh 72.2, TROY NFkB inh 66.2, TWEAK Fn14 block 69.0
CCc1nnc(NC(=O)CCC(=O)Nc2ccc(OC)cc2OC)s1	none
CCC(C)NC(=O)C1CCN(S(=O)(=O)c2cc([N+](=O)[O-])ccc2Cl)CC1 (stereo unspecified)	none
CNc1c(NS(=O)(=O)c2ccc(CC(C)C)cc2)c(=O)oc2ccccc12	none
CC1C/C(=C/c2ccccn2)C(=O)/C(=C/c2ccccn2)C1 (stereo unspecified)	TRPM1 prom inh 100, LMP1 NFkB inh 90, Shn3 3UTR inh 95, Peg3 prom inh 100, TWEAK Fn14 block 64
Oc1ccc(C[C@H]2CNC(=S)N2CC2CCCN2C[C@H](Cc2ccccc2)N2C[C@H](Cc3ccc(O)cc3)N(CC3CCCCCC3)C2=S)cc1 (stereo partly specified)	none
COc1cccc(N=c2oc3ccc(OC)cc3cc2-c2nc3ccccc3[nH]2)c1	TWEAK Fn14 block 62.0
CC(C)CN(C(=O)COC(=O)c1nc(Cl)ccc1Cl)c1c(N)n(Cc2ccccc2)c(=O)[nH]c1=O	none
CCCOc1ccccc1C1CC(=O)Nc2cc3c(cc21)OCCO3 (stereo unspecified)	Shn3 3UTR inh 87, TWEAK Fn14 block 55
CCN(CC(=O)Nc1c(F)cccc1F)C(=O)c1cc(-c2cccs2)nn1-c1ccccc1	Peg3 prom inh 58
CCn1nnc(-c2ccccc2NC(=O)c2cnccn2)n1	none
NC(=O)C1CCN(C2=C(NS(=O)(=O)c3ccc(Br)cc3)C(=O)c3ccccc3C2=O)CC1	TRPM1 prom inh 68
CCCCOc1ccc(/C=C/C(=O)NC2=Nc3ccccc3NC(C)=C2C(=O)OCC)cc1OC	none
CCN1CCN(CC(=O)Nc2sc3c(c2C#N)CCC(C)C3)CC1 (stereo unspecified)	TWEAK Fn14 block 78 (no result: TROY NFkB inh)
CCN(CC)c1ccc(NC(=O)Cn2c(C(C)NC(=O)c3ccc(C)cc3)nc3ccccc32)cc1 (stereo unspecified)	Peg3 prom inh 99
O=C(CNC(=O)c1ccc(S(=O)(=O)N2CCCCC2)cc1)N/N=C/c1ccco1	none
OC[C@@H]1[C@@H](c2ccccc2)C(c2ccc(F)cc2)=NN1c1ccccc1	none
Cc1ccccc1-c1nc(C(=O)NCC2CCCO2)cc2c1[nH]c1ccccc12 (stereo unspecified)	TWEAK Fn14 block 54.3
O=C(N/N=C/c1ccccn1)c1ccco1	none
O=C(/C=C\Nc1ccccn1)c1ccccc1	TWEAK Fn14 block 76.5
Cc1ccc(S(=O)(=O)NC[C@H]2O[C@@H](n3cnc4c(N)ncnc43)[C@H](O)[C@@H]2O)cc1	none (no result: TRPM1 prom inh, LMP1 NFkB inh)
Cc1ccc(C)c(CN2CCC(n3nccc3NC(=O)CCCc3ccccc3)CC2)c1	none
C/C(=N/NC(=O)CNC(=O)COc1ccccc1)c1ccco1	none

Bioassay records as filed in PubChem.
